rTrxR1 inhibitor = blocks rat thioredoxin reductase 1; O89049; recombinant rTrxR1, NADPH fluorescence consumption, selenite substrate; Potency, µM (titrated, usually from 114 µM), for the others: at the highest dose activity change, negative = inhibition, hits mostly inhibitors; actives 1% (n = 390,000); AID 588453; also: % is scaled to controls: 0 for no effect and ±100 for the full control effect; nearly all actives have a fitted effect of over 65% in size
Target sequence (O89049 whole entry, looked up): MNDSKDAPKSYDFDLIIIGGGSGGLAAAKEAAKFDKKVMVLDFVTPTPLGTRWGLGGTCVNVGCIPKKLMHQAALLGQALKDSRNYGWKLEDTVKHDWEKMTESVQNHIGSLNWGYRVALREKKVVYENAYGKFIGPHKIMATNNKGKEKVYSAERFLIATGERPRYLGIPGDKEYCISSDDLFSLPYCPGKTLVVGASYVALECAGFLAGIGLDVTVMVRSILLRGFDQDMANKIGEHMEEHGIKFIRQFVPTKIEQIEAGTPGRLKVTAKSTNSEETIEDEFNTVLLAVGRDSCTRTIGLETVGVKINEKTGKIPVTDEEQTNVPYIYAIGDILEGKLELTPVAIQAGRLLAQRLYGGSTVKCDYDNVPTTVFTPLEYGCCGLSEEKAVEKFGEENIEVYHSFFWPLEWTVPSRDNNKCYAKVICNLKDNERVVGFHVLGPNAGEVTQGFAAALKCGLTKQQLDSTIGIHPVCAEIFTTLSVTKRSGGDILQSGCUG
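Rat TrxR1 (90 nM in the dispensed reagent) was pre-reduced with 400 uM NADPH for 5 min at room temperature, then incubated with compound for 15 min. After 400 uM selenite was added, NADPH fluorescence (Ex 340/Em 450 nm) was followed for 8 min.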
mIDH1 inhibitor = blocks human mutant IDH1 R132H enzyme; Potency, µM (series often up to 76.6 µM), inactives show at the highest dose activity change, negative = inhibition, hits mostly inhibitors; actives 0.093% (n = 390,000); IDH1-R132H enzyme, NADPH consumption, diaphorase/resazurin fluorescence; O75874; also: % is scaled to controls: 0 for no effect and ±100 for the full control effect; nearly all actives have a fitted effect of over 65% in size
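IDH1-R132H (0.5 ug/mL dispensed) in pH 7.5 Tris buffer was preincubated 30 min with compound, then given a substrate mix of 0.016 mM NADPH and 2 mM alpha-KG for 80 min at room temperature; remaining NADPH was read by diaphorase/resazurin fluorescence.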
GLP-1R agonist = agonists of human GLP-1 receptor; P43220; HEK293 GLP-1R CRE-luciferase, luminescence, 4-6 h; cells express a hypersensitive GLP-1R form; Potency, µM (doses to about 45.6 µM), for the others: top-dose activation, actives largely listed as activators; actives 0.007% (n = 380,000); AID 624172; also: % of control where 0% means no effect
HEK293 tox = cytotoxic in the GLP-1 receptor inverse agonist counter-screen | Potency, µM (top dose mostly 38.3 µM), for the others: at the highest dose activity change, negative = inhibition, most hits filed as inhibitors | actives 0.13% (n = 410,000) | AID 624418 | HEK293 cAMP-luciferase reporter cells, luminescence, 24 h;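 also: loss of luciferase light is scored as toxicity; % is scaled to controls: 0 for no effect and ±100 for the full control effect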
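A 23 nL compound transfer followed 12 hours of cell culture at 37 deg C; exposure then lasted 24 hr. Luciferase assay detection reagent was dispensed and plates read for luminescence after a 12 min room-temperature wait.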
GLP1R inv ag = acts as inverse agonist at human GLP-1 receptor | actives 1.6% (n = 410,000) | AID 624417 | HEK293 GLP-1R CRE-luciferase, luminescence, 24 h; GLP-1R form is constitutively active | P43220 | Potency, µM (titrated, usually from 38.3 µM), for the others: top-dose activity change, negative = inhibition, actives largely listed as inhibitors; also: % is scaled to controls: 0 for no effect and ±100 for the full control effect; nearly all actives have a fitted effect of over 55% in size
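Seeding at 200 cells/uL, 12 h culture, 24 hr compound treatment, then luciferase reagent and a luminescence read; cells are HEK293 stably expressing a constitutively active GLP-1R plus cAMP-responsive luciferase.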
TrxR1 substrate = is turned over as a substrate by rat TrxR1; O89049; purified TrxR1 substrate turnover, NADPH consumption readout; Potency, µM (doses to about 114 µM), for inactives: at the highest dose activity change, negative = substrate turnover; actives 0.01% (n = 390,000); also: % is scaled to controls: 0 for no effect and ±100 for the full control effect; nearly all actives have a fitted effect of over 50% in size
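Rat TrxR1, dispensed at 90 nM, was prereduced with 400 uM NADPH (final) for 5 min at ~22 deg C, then incubated with compound 15 min before 400 uM selenite. A first-read NADPH fluorescence drop versus no-compound background flagged substrates.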
Numbers without * were called inactive; ? = inconclusive; nt = no result shown; [ ] = dose if it differs, or a comment. Most compounds without a hit are left out; they make up all but 2.7% or so of the library. Calls follow the shape of the dose curve; as a rule, active = well fitted curve in the direction sought with a large enough effect; inconclusive = small, poorly fitted or top-dose-only effect, or another doubt; inactive = no such curve, though single readings can be large; an effect the other way counts as inactive or inconclusive. Potency is read from the fitted curve at half-maximal effect.

SMILES	rTrxR1 inhibitor	mIDH1 inhibitor	GLP-1R agonist	HEK293 tox	GLP1R inv ag	TrxR1 substrate
CCOc1ccc(N2C(=O)CC(Sc3n[nH]c(-c4ccccc4)n3)C2=O)cc1 (stereo unspecified)	6.3µM*	1%	3%	7%	1%	6%
CCCSc1ncc(Cl)c(C(=O)Nc2sc(C(C)=O)c(C)c2C(=O)OCC)n1	17%	nt	nt	1%	0%	4%
Clc1ccc(C2Nc3cccc4cccc(c34)N2)cc1	35µM*	4%	0%	-1%	-10%	5%
Cc1ccc(CN2CCN(CCCn3cnc4c(OCc5ccccc5)ncnc43)CC2)cc1	5%	-2%	-3%	-19%	8.9µM*	2%
O=C(CC(c1ccccc1)c1ccccc1O)NCc1ccco1 (stereo unspecified)	-19%	5%	-8%	-7%	?	-3%
CCN(CC)S(=O)(=O)c1ccc(NC(=O)c2c(C)oc3ncnc(N4CCCCC4)c23)cc1	23%	-17%	nt	-12%	?	2%
Cc1ccc(O)c(NC(=O)COCc2cc(-c3ccco3)on2)c1	-15%	-7%	nt	-23%	-7%	-7%
CC12CCC=CC1=C(C=O)C1C2CCC2(C)C(O)CCC12 (stereo unspecified)	-10%[2.29 µM]	1%	8%	?	11µM*	-5%[2.29 µM]
OCCn1c(-c2ccc3c(c2)OCO3)csc1=Nc1ccccc1	1%	8%	-2%	-29%	3.5µM*	-9%
CC(=O)c1c(N2CCN(C)CC2)nc(=S)n(Cc2ccccc2)c1C	0%	-9%	-1%	-4%	18%	-7%
Clc1cccc(NCc2nnc(SCc3ccccc3Cl)o2)c1	6%	0%	4%	18%	0%	5%
O=C(COc1ccc(Cl)cc1Cl)Nc1ccc(C(=O)OC2CCCCC2)cc1	-8%	nt	nt	0%	-3%	-5%
Cc1ccc(Cc2c(C)nc3nc(SCC(=O)NC4CCC(C)CC4)nn3c2C)cc1 (stereo unspecified)	25%[57.1 µM]	5%	nt	-1%	9%	12%[57.1 µM]
O=C(CS(=O)c1ccc(C(F)(F)F)cc1[N+](=O)[O-])Oc1ccc(Cl)cc1 (stereo unspecified)	50µM*	0%	0%	1%	0%	-12%
CCN1C(=O)[C@H]2[C@@H](c3ccc(C(F)(F)F)cc3)N[C@]3(CCCN(Cc4ccc(Cl)cc4)C3=O)[C@H]2C1=O	nt	5%	-5%	5%	10µM*	nt
O=C(NCc1ccccc1)C1(CC2CC(c3ccccc3)=NO2)CCNCC1 (stereo unspecified)	22µM*	-12%	10%	0%	?	4%
CCCOc1ccc2cc(-c3ccccn3)c(=O)oc2c1	372%	0%	-3%	41%	2.8µM*	620%
CC(C)CNC(=S)N1CCN(C(c2ccccc2)c2ccccc2)CC1	14%	-3%	3%	-11%	2.8µM*	-1%
C#C[C@@]1(OC(C)=O)CC[C@H]2[C@@H]3CCC4=CC(=O)CC[C@@H]4[C@H]3CC[C@@]21C	nt	nt	3%	nt	nt	nt
O=C(CC(c1ccccc1)c1cc(Br)ccc1O)NCc1ccco1 (stereo unspecified)	-27%	1%	-18%	-10%	11µM*	-8%
CC1CCN(S(=O)(=O)c2ccc3c(c2)N(CC(=O)NCc2ccccc2Cl)C(=O)CS3)CC1	10%[57.1 µM]	-17%	nt	1%	?	-4%[57.1 µM]
CC1CCC(NC(=O)CCS(=O)(=O)c2ccc3c(c2)NC(=O)CS3)CC1 (stereo unspecified)	1%	-8%	-3%	-12%	-15%	-1%
COc1ccc(C2/C=C\CN(C(=O)c3ccc(C)cc3)C(C)C(=O)N2Cc2ccc(F)cc2)cc1 (stereo unspecified)	0%	nt	nt	nt	nt	-4%
CCCCCC(=O)N1C[C@@H](n2cc(-c3ccc(F)cc3)nn2)[C@H](O)C[C@@H]1c1ccc(C)cc1	nt	-8%	5%	-27%	?	nt
CSc1cccc(NC(=S)N(CCCN2CCCC2)Cc2cccn2Cc2ccc(Cl)cc2)c1	0%	0%	-5%	11µM*	3.5µM*	1%
SMILES	rTrxR1 inhibitor	mIDH1 inhibitor	GLP-1R agonist	HEK293 tox	GLP1R inv ag	TrxR1 substrate
COc1ccc(C(=O)C2CCCN(Cc3ccc4nonc4c3)C2)c(OC)c1 (stereo unspecified)	13%	9%	5%	1%	10µM*	4%
Cc1ccc2nc(-c3ccc(N=Nc4cc(S(=O)(=O)O)c5ccccc5c4O)cc3)sc2c1S(=O)(=O)O	?	nt	nt	nt	nt	100%
Cc1c(C#N)c(NC(=O)COC(=O)c2cc(Cl)c3c(c2)OCCCO3)n(Cc2ccco2)c1C	-7%	nt	nt	nt	nt	8%
Cc1cc(C(F)(F)F)nn1-c1nc(-c2ccccc2)cc(C(F)(F)F)n1	16%	13%	nt	1%	?	-1%
Cc1[nH]nc(-c2cccnc2)c1N=NN(C)C	2%[11.4 µM]	1%	-17%	10µM*	?	10%[57.1 µM]
Cc1ccc(NC(=O)CSCc2cnn(-c3ccccc3)c2-n2cccc2)c(C)c1	3%	nt	nt	3%	?	-11%
CC(Cc1ccc(O)c(O)c1)C(C)Cc1ccc(O)c(O)c1 (stereo unspecified)	?	-11%	7%	-11%	-24%	5%
COc1ccc(-n2c(SCC(=O)c3ccc(Cl)cc3)nc3c([nH]c4ccccc43)c2=O)cc1	39%[57.1 µM]	-6%	-4%	1%	9%	2%[57.1 µM]
CCOc1ccc(/C=N/NC(=S)NC2CC3CC2C2C=CCC32)cc1 (stereo unspecified)	20%[57.1 µM]	8%	9%	?	?	1%[57.1 µM]
COc1ccc2c(-c3ccccc3)cc(N3CCOCC3)nc2c1	30%	2%	10%	17%	10µM*	63%
CCOc1ccc(NC(=O)c2nc(S(=O)(=O)Cc3ccccc3C)ncc2Cl)cc1	14µM*	nt	nt	nt	nt	-3%
Cc1ccc(NC(=O)/C=C/c2ccco2)cc1S(=O)(=O)N1CCCCCC1	?	-16%	10%	-19%	10µM*	-1%
CCCSc1nsc(NC(=O)CC)n1	13%[11.4 µM]	8%	4%	4%	-15%	2%[57.1 µM]
O=C(/C=C/Nc1ccccc1)c1ccccc1	-2%	4%	-40%	-9%	?	1%
CCOc1ccccc1NC(=O)NCCn1c(=O)oc2ccc(C)cc21	27%	17%	nt	4%	-15%	3%
COc1cc(C)ccc1OCCCn1c(-c2ccc(Cl)cc2)nc2ccccc2c1=O	15%	0%	nt	0%	6%	6%
Cc1cc(C(N)=O)c2ccccc2n1	14%	7%	-2%	-10%	-8%	14%

Screening data: PubChem, National Center for Advancing Translational Sciences (NCATS)
